Test results reported in PubChem BioAssay (NCATS).
Values joined by “and” are separate entries in the source; they are usually repeats but may differ in a detail not shown here. Identical values can stand only once. Inconclusive results are not listed. Active and inactive are the calls of the source. Calls follow the shape of the dose curve; as a rule, active = well fitted curve in the direction sought with a large enough effect; inconclusive = small, poorly fitted or top-dose-only effect, or another doubt; inactive = no such curve, though single readings can be large; an effect the other way counts as inactive or inconclusive.

Legend:
[1] = tested on: KB-3-1; assay: Cytotoxic Profiling of Annotated Libraries Using Quantitative High-Throughput Screening (AID 1296008); settings: Five cell lines viability, CellTiter-Glo ATP luminescence, 48-72 h; max response: stronger effect = lower value; also: nearly all actives have a fitted effect of over 60% in size; also: potency is read from the fitted curve at half-maximal effect; as to max response: % is scaled to controls: 0 for no effect and ±100 for the full control effect
Method in brief: (§1)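 Cytotoxicity was measured as CellTiter-Glo ATP luminescence, read after 10 min at room temperature. Compound treatment of the cells lasted 48 or 72 hr at 37 degrees Celsius in a qHTS format.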

[2] = tested on: NIH3T3; assay: as above; settings: Five cell lines viability, CellTiter-Glo ATP luminescence, 48-72 h; max response: stronger effect = lower value
Method in brief: as §1

[3] = tested on: CRL-7250; assay: qHTS assay to identify novel small-molecules to repurpose for Merkel cell carcinoma treatment (AID 1296009); settings: MCC and control cell lines, CellTiter-Glo viability, 72 h; at 44.8 µM (top of the series) unless noted; also: nearly all actives have a fitted effect of over 60% in size
Method in brief: (§2)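 72 hr, 37 degree celsius; NPC 8-pt / MIPE 11-pt dose response; compound pinned in DMSO; CellTiter-Glo, 10 min RT, luminescence; normalized to no-cell and DMSO controls.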

[4] = tested on: HACAT; assay: as above; settings: MCC and control cell lines, CellTiter-Glo viability, 72 h; at 44.8 µM (top of the series) unless noted
Method in brief: as §2

[5] = tested on: NIH3T3; assay: as above; settings: MCC and control cell lines, CellTiter-Glo viability, 72 h; at 44.8 µM (top of the series) unless noted
Method in brief: as §2

[6] = tested on: C33A; assay: Primary qHTS to identify gynecologic anti-cancer compounds using libraries of approved drugs and bioactive compounds (AID 1345084); settings: Gynecologic cancer cell panel viability, ATPlite luminescence, 48 h; series mostly up to 57.5 µM; also: % is scaled to controls: 0 for no effect and ±100 for the full control effect; nearly all actives have a fitted effect of over 55% in size
Method in brief: (§3)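 Cell viability after 48 h drug treatment, ATPlite luminescence readout; five doses.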

[7] = tested on: CAOV3; assay: as above; settings: Gynecologic cancer cell panel viability, ATPlite luminescence, 48 h; series mostly up to 57.5 µM
Method in brief: as §3

[8] = tested on: CASKI; assay: as above; settings: Gynecologic cancer cell panel viability, ATPlite luminescence, 48 h; series mostly up to 57.5 µM
Method in brief: as §3

[9] = tested on: Es-2; assay: as above; settings: Gynecologic cancer cell panel viability, ATPlite luminescence, 48 h; series mostly up to 57.5 µM
Method in brief: as §3

[10] = tested on: HeLa; assay: as above; settings: Gynecologic cancer cell panel viability, ATPlite luminescence, 48 h; series mostly up to 57.5 µM
Method in brief: as §3

[11] = tested on: Hek293T; assay: as above; settings: Gynecologic cancer cell panel viability, ATPlite luminescence, 48 h, control line for the selectivity index; series mostly up to 57.5 µM
Method in brief: as §3

[12] = tested on: JEG-3; assay: as above; settings: Gynecologic cancer cell panel viability, ATPlite luminescence, 48 h; series mostly up to 57.5 µM
Method in brief: as §3

[13] = tested on: OV90; assay: as above; settings: Gynecologic cancer cell panel viability, ATPlite luminescence, 48 h; series mostly up to 57.5 µM
Method in brief: as §3

[14] = tested on: HEK293T; assay: qHTS assay to identify novel small-molecules to repurpose for Merkel cell carcinoma treatment (AID 1296009); settings: MCC and control cell lines, CellTiter-Glo viability, 72 h; at 44.8 µM (top of the series) unless noted; also: nearly all actives have a fitted effect of over 60% in size
Method in brief: as §2

O=C(N1CCOCC1)N1CCN(c2ccc(Cl)cc2)CC1
inactive: max response [1] 6.75% | outcome [2] | outcome [3] | outcome [4] | outcome [5] | Potency [6] | Potency [7] | Potency [8] | Potency [9] | Potency [10] | Potency [11] | Potency [12] | Potency [13]

COc1ccc2c3c1O[C@H]1C(=O)CC[C@H]4[C@@H](C2)N(C)CC[C@]314
inactive: max response [1] 8.34%

CN1[C@H]2CC[C@@H]1[C@@H](C(=O)O)[C@@H](OC(=O)c1ccccc1)C2
inactive: max response [1] 17.1% and -20.4%

CC(C)[C@@H](CN1CC[C@@](C)(c2cccc(O)c2)[C@@H](C)C1)NC(=O)[C@H]1Cc2ccc(O)cc2CN1
inactive: max response [1] 4.16% | outcome [2] | outcome [3] | outcome [4] | outcome [5] | Potency [6] | Potency [7] | Potency [8] | Potency [9] | Potency [10] | Potency [11] | Potency [12] | Potency [13]

COC(=O)C1(C)CCC(O)C2(C)c3cc(O)c(C(C)C)cc3C(O)C(OC(C)=O)C12 (centres undefined)
inactive: outcome [1] | max response [2] 3.45% | outcome [3] inactive [at 17.4 µM] | outcome [4] inactive [at 17.4 µM] | Potency [6] | Potency [7] | Potency [8] | Potency [9] | Potency [10] | Potency [11] | Potency [12] | Potency [13]

C/C=C(\C)C(=O)OC1CC2C(CC=C3CC(OC4CC(OC)C(OC5CC(OC)C(OC6OC(C)C(OC7OC(CO)C(O)C(O)C7O)C(OC)C6O)C(C)O5)C(C)O4)CCC32C)C2(O)CCC(C(C)=O)C12C (centres undefined)
inactive: outcome [1] | max response [2] -0.91% | outcome [3] inactive [at 9.27 µM] | outcome [4] inactive [at 9.27 µM] | activity change, negative = cytotoxicity [6] 3.18% [at 11.6 µM] | activity change, negative = cytotoxicity [7] 5.78% [at 11.6 µM] | activity change, negative = cytotoxicity [8] 19.1% [at 11.6 µM] | activity change, negative = cytotoxicity [9] 3.55% [at 11.6 µM] | activity change, negative = cytotoxicity [10] -1.26% [at 11.6 µM] | activity change, negative = cytotoxicity [11] 2.23% [at 11.6 µM] | activity change, negative = cytotoxicity [12] 1.45% [at 11.6 µM] | activity change, negative = cytotoxicity [13] 8.31% [at 11.6 µM]

CC(CCc1ccc(O)cc1)O[C@@H]1O[C@H](CO[C@H]2OC[C@](O)(CO)[C@H]2O)[C@@H](O)[C@H](O)[C@H]1O (some centres undefined)
inactive: max response [1] 6.77% | max response [2] 3.14% | outcome [3] inactive [at 17.4 µM] | outcome [4] inactive [at 17.4 µM] | outcome [14] inactive [at 17.4 µM] | Potency [6] | Potency [7] | Potency [8] | Potency [9] | Potency [10] | Potency [11] | Potency [12] | Potency [13]

C[N+]1(C)[C@@H]2CC[C@H]1CC(OC(=O)c1c[nH]c3ccccc13)C2 (some centres undefined)
inactive: max response [1] -6.15%

C[C@H]1C(=O)O[C@H]2[C@H](O)[C@]34C5OC(=O)[C@]3(O[C@@H]3OC(=O)[C@H](O)C34[C@H](C(C)(C)C)[C@H]5O)C12O (some centres undefined)
inactive: outcome [1] | outcome [2] | outcome [3] inactive [at 17.4 µM] | outcome [4] inactive [at 17.4 µM] | outcome [5] inactive [at 17.4 µM] | Potency [6] | Potency [7] | Potency [8] | Potency [9] | Potency [10] | Potency [11] | Potency [12] | Potency [13]

CCC/C=C/C=C/C(=O)O[C@H]1/C(=C/C(=O)OC)C[C@H]2C[C@H]([C@@H](C)O)OC(=O)C[C@H](O)C[C@@H]3C[C@H](OC(C)=O)C(C)(C)[C@](O)(C[C@@H]4C/C(=C/C(=O)OC)C[C@H](/C=C/C(C)(C)[C@]1(O)O2)O4)O3
inactive: max response [1] 0.184%

Clc1ccc(OCC2=NCCN2)cc1Cl
inactive: max response [1] 6.44% | outcome [2] | outcome [3] | outcome [4] | outcome [14] | outcome [5] | Potency [6] | Potency [7] | Potency [8] | Potency [9] | Potency [10] | Potency [11] | Potency [12] | Potency [13]

COC1CC(=O)C23C(=O)NC(CC(C)C)C2C(C)=C(C)C(OO)C3/C=C(\C)CCC(O)C1O (centres undefined)
inactive: outcome [1] | outcome [2] | outcome [3] inactive [at 17.4 µM] | outcome [4] inactive [at 17.4 µM] | outcome [5] inactive [at 17.4 µM] | Potency [6] | Potency [7] | Potency [8] | Potency [9] | Potency [10] | Potency [11] | Potency [12] | Potency [13]

C/C=C(\C)C(=O)OC1CC2C(C)(C)OC(=O)CC(OC(C)=O)C2(C)C2CC(OC(=O)C(C)C)C3(C)C(c4ccoc4)CC4OC43C12C (centres undefined)
inactive: max response [1] 7.39% | max response [2] 0.059% | outcome [3] inactive [at 17.4 µM] | outcome [4] inactive [at 17.4 µM] | Potency [6] | Potency [8] | Potency [9] | Potency [10] | Potency [11] | Potency [12] | Potency [13]

COC(=O)[C@@]12C(=O)C(C)C(=O)[C@]1(C)C(C)=C[C@H]1[C@]3(C=O)CC[C@H](OC(C)=O)C(C)(C)[C@H]3CC[C@@]12C (some centres undefined)
inactive: max response [1] 6.62% | max response [2] 3.28% | outcome [3] inactive [at 17.4 µM] | outcome [4] inactive [at 17.4 µM] | outcome [14] inactive [at 17.4 µM] | Potency [6] | Potency [7] | Potency [8] | Potency [9] | Potency [10] | Potency [11] | Potency [12] | Potency [13]

CCNC(C)Cc1cccc(C(F)(F)F)c1 (centres undefined)
inactive: max response [1] 20.4%

O=C/C=C/c1ccccc1
inactive: max response [1] 17.4%

Clc1ccccc1Cl
inactive: max response [1] 4.39%

C[C@]12CC[C@H](O)C[C@H]1CC[C@@H]1[C@@H]2CC[C@]2(C)[C@@H](c3ccc(=O)oc3)C[C@H]3O[C@]132
active: Potency [1] 1.84 µM

COc1cc(CCNCc2ccccc2O)c(OC)cc1C#N
inactive: outcome [1] | max response [2] 4.5% | outcome [3] | outcome [4] | Potency [6] | Potency [7] | Potency [8] | Potency [9] | Potency [10] | Potency [11] | Potency [12] | Potency [13]

COc1cc(C)[nH]c(=O)c1CNC(=O)c1c(C)n([C@H](C)C2CCOCC2)c2ccccc12
inactive: outcome [1] | outcome [2] | outcome [3] | outcome [14] | outcome [5] | Potency [6] | Potency [8] | Potency [9] | Potency [10] | Potency [11] | Potency [12] | Potency [13]
